Laboratory results published in PubChem BioAssay (Tox21).
Several values for one entry are separate records, joined by “and”; a condition that tells them apart may be missing. Identical values can stand only once. Results filed as inconclusive are left out. The source holds several records for some structures; these can differ, active in one and inactive in another. Activity calls are given as the source filed them. Unless noted, the call rests on the fitted dose curve; in most records, active means well fitted curve in the direction sought with a large enough effect in the repeat runs; inconclusive means weak or mixed curves; inactive means no such curve, though single readings can be large; an effect the other way counts as inactive or inconclusive.

Columns and labels:
[1] = qHTS assay to identify small molecule agonists of H2AX - cell viability counter screen (AID 1224847; calls by dose curve; further: nearly all actives have a fitted effect of over 30% in size; further: potency means the concentration at half of the fitted maximal effect)
Outline: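 For this counter screen, overnight-attached CHO-K1 cells received test compounds (15 concentrations, 0.76% DMSO final); 3 hr later at 37C, CellTiter-Glo reagent was added and luminescence recorded after 30 min at room temperature.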

[2] = qHTS RealTime-Glo MT Cell Viability Assay in HepG2 cells - 24 hour (AID 1224867); further: nearly all actives have a fitted effect of over 50% in size; further: potency means the concentration at half of the fitted maximal effect
Outline: (§1)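 HepG2 suspension premixed with RealTime-Glo reagents is plated at 600 cells per well and left 5 h at 37 C/5% CO2. Compounds in DMSO then go in, and bioluminescence reflecting viable cell number is recorded over 40 h.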

[3] = qHTS RealTime-Glo MT Cell Viability Assay in HEK293 cells - 32 hour (AID 1224868); further: nearly all actives have a fitted effect of over 50% in size; further: potency means the concentration at half of the fitted maximal effect
Outline: (§2)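 Reads taken at 0, 8, 16, 24, 32 and 40 h from the same wells. HEK293 cells (600/well) carried RealTime-Glo reagents from seeding, with compound added after a 5 h settle at 37 C.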

[4] = A CellTox Green Cytotoxicity Assay to monitor cytotoxicity in HEK293 cells - 0 hour (AID 1224869); further: on the % scale 0 is the no-effect control and ±100 the full control effect; nearly all actives have a fitted effect of over 50% in size
Outline: (§3)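 Tox21 screen in HEK293: membrane-impermeant cyanine dye fluoresces on binding dead-cell DNA; compound pinned 5 h post-seeding, plates held at 37 C, signal read repeatedly through 40 h.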

[5] = qHTS RealTime-Glo MT Cell Viability Assay in HepG2 cells - 40 hour (AID 1224870); further: nearly all actives have a fitted effect of over 50% in size; further: potency means the concentration at half of the fitted maximal effect
Outline: (§4)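 HepG2 cells (600/well) mixed with RealTime-Glo MT reagent, settled 5 h at 37 C/5% CO2 before compound addition. Nonlytic NanoLuc luminescence from viable-cell prosubstrate reduction read repeatedly during 40 h treatment at 37 C.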

[6] = A CellTox Green Cytotoxicity Assay to monitor cytotoxicity in HEK293 cells - 40 hour (AID 1224871); further: nearly all actives have a fitted effect of over 45% in size; further: potency means the concentration at half of the fitted maximal effect
Outline: as §3

[7] = qHTS RealTime-Glo MT Cell Viability Assay in HEK293 cells - 16 hour (AID 1224872); further: nearly all actives have a fitted effect of over 50% in size; further: potency means the concentration at half of the fitted maximal effect
Outline: as §2

[8] = qHTS RealTime-Glo MT Cell Viability Assay in HepG2 cells - 8 hour (AID 1224873); further: nearly all actives have a fitted effect of over 55% in size; further: potency means the concentration at half of the fitted maximal effect
Outline: as §4

[9] = qHTS RealTime-Glo MT Cell Viability Assay in HEK293 cells - 40 hour (AID 1224874); conditions: RealTime-Glo luminescence; max response: stronger effect = lower value; further: nearly all actives have a fitted effect of over 50% in size; further: potency means the concentration at half of the fitted maximal effect; on max response: on the % scale 0 is the no-effect control and ±100 the full control effect
Outline: (§5)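 HEK293 + NanoLuc + prosubstrate, 600 cells/well; 5 h, 37 C/5% CO2; compound 23 nL in DMSO by pintool; 37 C; luminescence read at 0, 8, 16, 24, 32 and 40 h time points.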

[10] = A CellTox Green Cytotoxicity Assay to monitor cytotoxicity in HEK293 cells - 24 hour (AID 1224875); further: nearly all actives have a fitted effect of over 45% in size; further: potency means the concentration at half of the fitted maximal effect; on activity change: on the % scale 0 is the no-effect control and ±100 the full control effect
Outline: as §3

[11] = A CellTox Green Cytotoxicity Assay to monitor cytotoxicity in HepG2 cells - 16 hour (AID 1224876); further: nearly all actives have a fitted effect of over 45% in size; further: potency means the concentration at half of the fitted maximal effect
Outline: (§6)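 Measurements at 0, 8, 16, 24, 32 and 40 h of treatment captured CellTox Green fluorescence in HepG2 cells that had been co-plated with reagent and preincubated 5 h at 37 C/5% CO2.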

[12] = qHTS RealTime-Glo MT Cell Viability Assay in HepG2 cells - 32 hour (AID 1224877); further: nearly all actives have a fitted effect of over 55% in size; further: potency means the concentration at half of the fitted maximal effect
Outline: as §1

[13] = A CellTox Green Cytotoxicity Assay to monitor cytotoxicity in HepG2 cells - 24 hour (AID 1224878); further: nearly all actives have a fitted effect of over 45% in size; further: potency means the concentration at half of the fitted maximal effect; on Cytotoxicity: on the % scale 0 is the no-effect control and ±100 the full control effect
Outline: as §6

[14] = A CellTox Green Cytotoxicity Assay to monitor cytotoxicity in HepG2 cells - 40 hour (AID 1224879); further: nearly all actives have a fitted effect of over 40% in size; further: potency means the concentration at half of the fitted maximal effect
Outline: as §6

[15] = qHTS RealTime-Glo MT Cell Viability Assay in HEK293 cells - 0 hour (AID 1224880)
Outline: as §5

[16] = A CellTox Green Cytotoxicity Assay to monitor cytotoxicity in HEK293 cells - 32 hour (AID 1224881); further: nearly all actives have a fitted effect of over 40% in size; further: potency means the concentration at half of the fitted maximal effect
Outline: as §3

[17] = qHTS assay to identify small molecule antagonists of the estrogen related receptor (ERR) signaling pathway from Tox21 library (AID 1224848)
Outline: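 Compounds dissolved in DMSO are pin-transferred onto ERR reporter cells (2,000 per well) that have settled for 6 h at 37 C. Plates then incubate 18 h at 37 C before ONE-Glo luciferase reagent and a luminescence read 30 min later.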

[18] = qHTS assay to identify small molecule agonists of the estrogen related receptor (ERR) signaling pathway from Tox21 library (AID 1224849; calls by dose curve; further: on the % scale 0 is the no-effect control and ±100 the full control effect; nearly all actives have a fitted effect of over 15% in size); conditions: ERR reporter cell line, ONE-Glo luciferase, 18 h; at 92.4 µM (top of the series) unless noted
Outline: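 Tox21 compounds tested for ERR agonism in an NTP reporter cell line: 18 h treatment at 37 C, then ONE-Glo luminescence.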

CCCCCCCCCCCCCC[P+](CCCC)(CCCC)CCCC (tested in a mixture with another compound)
active: Potency [1] 3.6 µM | Potency [2] 19.6 µM | Potency [3] 0.553 µM | Potency [5] 19.6 µM | Potency [6] 15.6 µM | Potency [7] 8.76 µM | Potency [8] 19.6 µM | Potency [9] 0.349 µM | Potency [10] 17.5 µM | Potency [11] 19.6 µM | Potency [12] 19.6 µM | Potency [13] 15.6 µM | Potency [14] 13.9 µM | Potency [16] 15.6 µM
inactive: Potency [4] | Potency [15]

CCCCCCCCCCCC(=O)NCCCN(C)C
active: Potency [1] 101 µM | Potency [2] 43.6 µM | Potency [3] 38.9 µM | Potency [5] 38.9 µM | Potency [6] 49 µM | Potency [7] 49 µM | Potency [9] 34.7 µM | Potency [10] 54.9 µM | Potency [11] 43.6 µM | Potency [13] 34.7 µM | Potency [14] 30.9 µM | Potency [16] 54.9 µM
inactive: Potency [4]

CC[C@@]1(O)C(=O)OCc2c1cc1n(c2=O)Cc2c-1nc1ccccc1c2/C=N/OC(C)(C)C
inactive: activity change, positive = activation [18] -54.3% [at 42.5 µM] | Potency [4] | Potency [6] | Potency [8] | Potency [10] | Potency [15] | Potency [16]
active: Potency [17] 0.0596 µM | Potency [3] 0.0239 µM | Potency [5] 1.07 µM | Potency [9] 0.0239 µM | Potency [11] 3.38 µM | Potency [13] 0.848 µM | Potency [14] 1.07 µM

O=C1CCCCCN1SSN1CCCCCC1=O
active: Potency [17] 54.5 µM | Potency [6] 49 µM | Potency [14] 54.9 µM
inactive: activity change, positive = activation [18] -43.7% | Potency [3] | Potency [4] | Potency [7] | Potency [8] | max response [9] -12.6% | Potency [10] | Potency [11] | Potency [15]

Fc1ccc(C(c2ccc(F)cc2)N2CCN(C/C=C/c3ccccc3)CC2)cc1
inactive: activity change, positive = activation [18] -51.3% [at 42.5 µM] | Potency [4] | Potency [5] | Potency [10] | Potency [13] | Potency [14] | Potency [15]
active: Potency [17] 23.7 µM | Potency [3] 21.3 µM | Potency [9] 19 µM

COc1cc(-c2nc(NC(=O)c3cc4cc(C)cc(C)c4n3CC(=O)O)sc2CCC2CCCCC2)c(OC)cc1Cl
inactive: activity change, positive = activation [18] -61.8% | Potency [4] | Potency [10] | Potency [16]
active: Potency [17] 31.5 µM | Potency [2] 40 µM | Potency [3] 25.2 µM | Potency [5] 40 µM | Potency [9] 22.5 µM | Potency [12] 40 µM | Potency [14] 44.9 µM

OCc1c[nH]c2ccccc12
active: Potency [17] 13.7 µM
inactive: activity change, positive = activation [18] -39.5% | Potency [2] | Potency [4] | Potency [5] | Potency [11] | Potency [13] | Potency [15]

O=C1c2c(O)ccc(Nc3ccc(CCO)cc3)c2C(=O)c2c([N+](=O)[O-])ccc(O)c21
inactive: Potency [3] | Potency [4] | Potency [5] | Potency [6] | max response [9] -18.6% | Potency [10] | Potency [12] | Potency [13] | Potency [14] | Potency [15] | Potency [16]

CCN(CC)CCCC(C)Nc1c2ccc(Cl)cc2nc2ccc(OC)cc12 (stereo unspecified)
inactive: Potency [1] | Potency [4]
active: Potency [2] 6.74 µM | Potency [3] 2.68 µM | Potency [5] 5.35 µM | Potency [6] 6.01 µM | Potency [7] 4.25 µM | Potency [9] 3.01 µM | Potency [10] 10.7 µM | Potency [12] 6.01 µM | Potency [13] 9.52 µM | Potency [14] 6.01 µM | Potency [16] 7.56 µM

O=C1Cc2cc(CCN3CCN(c4nsc5ccccc45)CC3)c(Cl)cc2N1
active: Potency [17] 26.6 µM | Potency [6] 26.8 µM | Potency [7] 23.9 µM
inactive: activity change, positive = activation [18] -35.7% [at 42.5 µM] | Potency [4] | Potency [5]

O=c1cc(-c2ccc(O)cc2)oc2cc(O)cc(O)c12
inactive and 34.7 µM (active): Potency [13]
active: Potency [14] 38.9 µM
inactive and 27.5 µM (active): Potency [11]
inactive and 43.6 µM (active): Potency [6]
inactive: Potency [2] | Potency [4] | Potency [5] | Potency [8] | Potency [10] | Potency [12] | Potency [16]

Cc1ccc(O)c2ncccc12
active: Potency [17] 18.8 µM | Potency [14] 7.56 µM
inactive: activity change, positive = activation [18] -58.3% [at 42.5 µM] | Potency [2] | Potency [3] | Potency [4] | Potency [5] | Potency [7] | Potency [8] | max response [9] -18.6% | Potency [10] | Potency [11] | Potency [12]

O=CC=C(c1ccccc1)c1ccccc1
inactive: Potency [2] | Potency [4] | Potency [5] | Potency [8] | Potency [11] | Potency [13] | Potency [14] | Potency [15]
active: Potency [3] 17.5 µM | Potency [9] 17.5 µM

CCc1oc2ccccc2c1C(=O)c1cc(Br)c(O)c(Br)c1
inactive: Potency [2] | Potency [4] | Potency [5] | Potency [6] | Potency [8] | Potency [10] | Potency [11] | Potency [12] | Potency [13] | Potency [14] | Potency [15] | Potency [16]

O=C(O)c1cc(O)c2c(c1)C(=O)c1cccc(O)c1C2=O
inactive: Potency [1] | Potency [2] | Potency [3] | Potency [4] | Potency [5] | Potency [6] | Potency [7] | Potency [8] | max response [9] -10.8% | Potency [10] | Potency [11] | Potency [12] | Potency [13] | Potency [14] | Potency [15] | Potency [16]

COc1ccc(-c2ccc3cc(C(=O)O)ccc3c2)cc1C12CC3CC(CC(C3)C1)C2
inactive: Potency [1] | activity change, positive = activation [18] -10.4% [at 42.5 µM] | Potency [4] | Potency [6] | Potency [10] | Potency [15] | Potency [16]
active: Potency [3] 5.35 µM | Potency [9] 4.77 µM | Potency [13] 23.9 µM | Potency [14] 19 µM

CCCCCCCC/C=C\CCCCCCCCOCCO
active: Potency [1] 65.6 µM | Potency [3] 3.19 µM | Potency [6] 31.9 µM | Potency [7] 3.19 µM | Potency [9] 3.19 µM | Potency [13] 63.7 µM | Potency [14] 63.7 µM
inactive: Potency [4] | Potency [5] | Potency [8] | Potency [10] | Potency [15]

NC(=O)C1(N2CCCCC2)CCN(CCCN2c3ccccc3CCc3ccc(Cl)cc32)CC1
active: Potency [1] 55.2 µM | Potency [2] 23.9 µM | Potency [3] 21.3 µM | Potency [5] 23.9 µM | Potency [6] 26.8 µM | Potency [7] 21.3 µM | Potency [9] 21.3 µM | Potency [11] 26.8 µM | Potency [13] 23.9 µM | Potency [14] 23.9 µM
inactive: Potency [4] | Potency [15]

N=C1N=C(N)c2ccccc21
inactive: Potency [4] | Potency [6] | Potency [8] | Potency [10] | Potency [11] | Potency [15] | Potency [16]
active: Potency [3] 24.5 µM | Potency [9] 24.5 µM | Potency [14] 43.6 µM
